Measured values from PubChem BioAssay AID504329 (Southern Research Specialized Biocontainment Screening …, 2011).
In all, about 340,000 compounds went through this assay and about 1,000 (0.29%) were called active. A selection follows. Results with a measured potency or affinity are listed apart. Unmarked numbers belong to inactive results. Rule as the data show it: inconclusive = inhibition above about 27% without an active follow-up result; inactive = below that.

test: H1N1 influenza NS1A inhibitors, functional cell based assay (AID 504329); conditions: percent inhibition, at 12.5 µM, active compounds read high

| Compound | inhibition |
| --- | --- |
| CSC1=N/C(=C/c2ccc(-n3cncn3)cc2)C(=O)N1 | 18.2% |
| CC(=NNC(=S)N1CC2CCC(CC2)C1)c1cccc(C)n1 | 23.1% |
| CSC(=S)N/N=C(\C)c1ccccc1 | -5.26% |
| CC(=NNC(=S)N1CCCCCC1)c1cccc2cccnc12 | 25.3% |
| CC(=NNC(=S)N1CCN(c2ccccn2)CC1)c1ccccn1 | 15.8% |
| C/C(=N/O)c1ccccn1 | 1.41% |
| Cc1cccc(C(=S)N2CCOCC2)n1 | -4.89% |
| CSC(=S)N/N=C(\C)c1ccc(Br)cc1 | -6.45% |
| S=C(Nc1ccc2nc(-c3ccccn3)c(-c3ccccn3)nc2c1)N1CCCCC1 | -3.09% |
| O=C(CN1C(=O)c2ccc([N+](=O)[O-])cc2C1=O)Nc1ccccc1N1CCCC1 | -7.2% |
| Cc1ccsc1/C=N/Nc1nc(=O)[nH]nc1C | 12% |
| O=[N+]([O-])c1cc([N+](=O)[O-])c(Oc2ccc(Br)cc2Br)cc1NN1CCCCC1 | -0.23% |
| NCCCC[C@H](N)c1nnc([C@H](CCC(=O)O)NC(=O)C2CCNCC2)o1 | 11.3% |
| C[C@H]1CN([C@@H](C)CO)C(=O)c2cccc(NC(=O)c3ccncc3)c2O[C@H]1CN(C)C(=O)Nc1ccccc1 | -10.3% |
| C/C(=N\NC(=O)C1CCCN(S(=O)(=O)c2ccccc2)C1)c1ccncc1 (centres undefined) | -23.8% |
| S=C(Nc1ccccc1)N1CCN(C2CCCCC2)CC1 | 11.4% |
| S=C(NCc1ccccc1)N1CCN(C2CCCCC2)CC1 | -12% |
| C/C(=N\NC(=O)C1CCCN(S(=O)(=O)c2ccccc2)C1)c1cccnc1 (centres undefined) | -20.5% |
| CC(=O)C1=C(O)C(=O)N(CCC(=O)O)C1c1ccccc1[N+](=O)[O-] (centres undefined) | -13.3% |
| Cc1ccc(Nc2ccc(S(=O)(=O)N3CCOCC3)cc2[N+](=O)[O-])c(C)c1 | 11.1% |
| Cc1ccccc1Nc1ccc(S(=O)(=O)N2CCOCC2)cc1[N+](=O)[O-] | 12.2% |
| COc1ccc(C(=O)NCCc2nnc3ccc(SCC(=O)Nc4ccccc4)nn23)cc1 | -20% |
| Cc1ccc(OCC(=O)N2CCC(N3CC(C)CC(C)C3)CC2)cc1 (centres undefined) | 17% |
| O=C(O)COc1ccc(S(=O)(=O)NCCc2ccccc2)cc1 | -12% |
| Oc1ccccc1Nc1ccccn1 | -5.39% |

| Compound | inhibition |
| --- | --- |
| c1ccc(Nc2ccccn2)nc1 | -3.53% |
| O=C(O)c1ccccc1C(=O)c1ccc(F)c(F)c1 | 3.3% |
| O=C(NCCCNC(=O)c1cccnc1)c1ccc(Cl)cc1 | -0.27% |
| Cc1cccc(C)c1NC(=O)C(NC(=O)CN1C(=O)c2ccccc2C1=O)c1ccccc1 (centres undefined) | -3.98% |
| C=C(CC)C(=O)c1ccc(OCC(=O)O)c(Cl)c1Cl | 0.79% |
| Cc1cc(Cl)ccc1OCC(=O)O | -1.09% |
| O=C(COC(=O)COc1ccc(Cl)cc1Cl)NC1CC1 | 0.21% |
| CN(CC(=O)Nc1ccccc1C(=O)NC1CC1)Cc1ccc(N(C)C)cc1 | 0.15% |
| O=C(Nc1ccc2c(c1)C(=O)c1ccccc1-2)c1ccccc1 | -5.09% |
| Nc1c(Br)cc(Br)c2c1C(=O)c1c(cccc1S(=O)(=O)O)C2=O | 5.84% |
| Cc1cc(C)c(NC(=O)COC(=O)c2cccc3c2C(=O)c2ccccc2C3=O)c(C)c1 | 3.94% |
| Nc1ccc(NC(=O)c2ccccc2)c2c1C(=O)c1ccccc1C2=O | 24.3% |
| CSc1cccc(NC(=O)CN(C)S(=O)(=O)c2ccc(C)cc2)c1 | -2.41% |
| CCOc1ccc(NS(=O)(=O)c2ccc(C(=O)NCC(C)(C)N3CCOCC3)cc2)cc1 | -14.4% |
| S=C(NCc1ccccc1)NCc1ccccn1 | 1.05% |
| O=C(Cc1ccccc1)N/N=C/c1ccccn1 | -2.81% |
| O=C(CCCC(=O)N/N=C\c1ccccn1)N/N=C\c1ccccn1 | -2.81% |
| Cc1ccc(NC(=S)NCc2ccccn2)cc1 | -14.7% |
| Cc1ccc2c(c1)oc(=O)n2CC(=O)c1ccccc1 | -20.6% |
| CCOC(=O)CC1CCCCN1C(=O)c1ccc2nc(CCOC)oc2c1 (centres undefined) | 1.79% |
| CCN1CCN(Cc2nc3cc(NC(=O)COc4ccc([N+](=O)[O-])cc4)ccc3n2C)CC1 | 0.32% |
| CC(=O)c1ccc(N(CC(=O)NCC2CCCO2)C(=O)CCC(=O)Nc2cc(C)on2)cc1 (centres undefined) | -8.06% |
| Cc1cccn2c(=O)c(C(=O)NC3CCCCC3)c(O)nc12 | 5.08% |
| CCOC(=O)C1CCCN(C(=O)/C=C/c2ccc(Cl)cc2)C1 (centres undefined) | -12.8% |
| O=C(O)C1C2C=CC(C2)C1C(=O)Nc1ccc(Cl)c(Cl)c1 (centres undefined) | 1.34% |

| Compound | inhibition |
| --- | --- |
| COC(=O)c1cccc(/C=N/NC(N)=S)c1O | -14.3% |
| Oc1ccccc1C=NNC(=S)NN=Cc1ccccc1O | 16.5% |
| NC(=S)N/N=C/c1ccccc1 | -0.87% |
| NC(=S)N/N=C/c1cccc(/C=N/NC(N)=S)c1 | -0.05% |
| Cc1ccc(NC(=O)c2cc(S(=O)(=O)N3CCCC3)cn2C)cc1 | 2.93% |
| COc1cccc(S(=O)(=O)Nc2ccc(C(=O)N3CCN(C(=O)c4ccco4)CC3)cc2)c1 | 5.1% |
| COC(=O)C=CC(=NNc1ccccc1)c1ccccc1 | 3.06% |
| Cc1nn(Cc2ccc(Cl)cc2)c(C)c1NC(=O)CCCn1nc(C)c([N+](=O)[O-])c1C | 10.9% |
| Oc1c(CN2CCN(c3ccccc3)CC2)cc(Br)c2cccnc12 | 14.4% |
| O=C(c1ccc(Cl)cc1)C1CCCN(Cc2cccc3cccnc23)C1 (centres undefined) | -0.71% |
| Oc1c(Br)cc(Br)c2cccnc12 | -9.24% |
| O=C(O)c1ccc2cccnc2c1O | -0.15% |
| CC(C(=O)NC1CCCCCC1)N(c1ccccc1)S(C)(=O)=O (centres undefined) | 7.2% |
| CC1(C)Cc2cccc(Oc3ccc(S(=O)(=O)N4CCCC4)cn3)c2O1 | 6.74% |
| CC(C)(CNC(=O)C1CCCN1C(=O)c1cccs1)N1CCOCC1 (centres undefined) | -1% |
| O=C(c1cc(-c2ccc(Cl)cc2)n[nH]1)N1CCc2ccccc2C1 | -1.28% |
| COc1ccccc1C(=O)NC(=O)COC(=O)c1cnc(C)cn1 | 1.58% |
| CCc1cccc(CC)c1NC(=S)NCCc1ccc(O)c(O)c1 | 9.59% |
| CCN1C(=C(C#N)C#N)C=Cc2ccccc21 | -6.42% |
| CCN1/C(=C\c2ccc3cc(C)ccc3[n+]2CC)Sc2cc(C)c(C)cc21 | 25.6% |
| CCN1/C(=C/c2ccc3cc(C)ccc3[n+]2CC)Sc2ccc3sccc3c21 | -14% |
| CCN1/C(=C/c2ccc3ccccc3[n+]2CCCS(=O)(=O)[O-])C=Cc2cc(C)ccc21 | 19.6% |
| CCN1/C(=C/c2ccc3cc(C)ccc3[n+]2CC)Sc2cc(C)c(C)cc21 | 28.7% |
| CCN1/C(=C/c2ccc3cc(C)ccc3[n+]2CC)Sc2ccccc21 | 21% |
| CC(=O)N(C)C(c1ccc(N(C)C)cc1)c1nnnn1-c1c(C)cccc1C (centres undefined) | 3.51% |

| Compound | inhibition |
| --- | --- |
| CCCC(=O)Nc1nnc(S(=O)(=O)N(CC(C)C)c2ccccc2)s1 | -2.29% |
| CCN(CC)C(=O)[C@H]1C[C@H](CC(=O)NCCc2ccccn2)C(=O)N2CCc3c([nH]c4ccc(Cl)cc34)[C@]12C | 15.9% |
| O=C(CCC1CCCN(c2ncccn2)C1)NCc1ccccc1F (centres undefined) | -9.11% |
| O=C1OCc2cc(NC(=O)C34CC5CC(CC(C5)C3)C4)ccc21 | 1.32% |
| Nc1ccc2c(c1)C(=O)c1ccc(Cl)cc1-2 | -15.2% |
| O=C(O)c1cccc2c1-c1ccc(Cl)cc1C2=O | -19.9% |
| C[C@@H]1Cc2c(O)c(O)cc(O)c2C(=O)O1 | 3.88% |
| CC1CC(=O)c2c(cc3c(-c4c(O)cc(O)c5c(O)c6c(cc45)OC(C)CC6=O)c(O)cc(O)c3c2O)O1 (centres undefined) | 24.8% |
| O=C(CSc1nnc(-c2ccco2)n1CC1CCCO1)NC1CCCC1 (centres undefined) | 20.3% |
| CCOc1ccc(N=Nc2ccc(O)c3ncccc23)cc1 | 4% |
| CCOc1ccc2[nH]c3ncccc3c(=O)c2c1 | 3.05% |
| O=C(Nc1ccc([N+](=O)[O-])cc1Cl)c1cc(Cl)ccc1O | 8.63% |
| O=C(Nc1cccc(O)c1)c1ccc([N+](=O)[O-])cc1Cl | -2.66% |
| Cc1cccc(NS(=O)(=O)c2csc(C(N)=O)c2)c1 | 14.1% |
| Cc1cccc(OCCCC(=O)NNC(=O)c2ccc(F)cc2)c1 | -5.91% |
| COc1ccc(N=Nc2ccc(N)nc2N)cc1 | 20.4% |
| COc1cc(N=Nc2ccc(C(=O)N(C)C)cc2)c(C)cc1N | 11.5% |
| Cn1c(Cn2c(=O)sc3ccccc32)nnc1SCC(=O)NCCc1ccccc1 | 1.01% |
| CN(C)c1ccc(N=Nc2ccccc2C(=O)OCC(=O)Nc2ccccc2C(F)(F)F)cc1 | 28.2% |
| CN(C)c1ccc(N=Nc2ccccc2C(=O)OCC(=O)N(C)C2CCCCC2)cc1 | 10.8% |
| CC(=O)c1ccc(NC(=O)COC(=O)c2ccccc2N=Nc2ccc(N(C)C)cc2)cc1 | 17.2% |
| CN(C)c1ccc(N=Nc2ccccc2C(=O)OCC(=O)N2CCCCCC2)cc1 | 28.4% |
| CN(C)c1ccc(N=Nc2ccccc2C(=O)OCC(=O)N2CCCC2)cc1 | 22.2% |
| CN(C)c1ccc(N=Nc2ccccc2C(=O)OCC(=O)NCC2CCCCC2)cc1 | 8.64% |
